# The campaign covered roughly 16,000 compounds. About 5,100 (32%) were called active. Not shown: some 25% with an inconclusive outcome. Some of the results follow. Unmarked numbers belong to inactive results. Calls follow the shape of the dose curve; as a rule, active = well fitted curve in the direction sought with a large enough effect; inconclusive = small, poorly fitted or top-dose-only effect, or effect the other way; inactive = no such curve, though single readings can be large or run the other way.
# Target: Cytochrome P450 3A4 (Homo sapiens) (UniProt P08684)
# Sequence (P08684 whole entry, looked up): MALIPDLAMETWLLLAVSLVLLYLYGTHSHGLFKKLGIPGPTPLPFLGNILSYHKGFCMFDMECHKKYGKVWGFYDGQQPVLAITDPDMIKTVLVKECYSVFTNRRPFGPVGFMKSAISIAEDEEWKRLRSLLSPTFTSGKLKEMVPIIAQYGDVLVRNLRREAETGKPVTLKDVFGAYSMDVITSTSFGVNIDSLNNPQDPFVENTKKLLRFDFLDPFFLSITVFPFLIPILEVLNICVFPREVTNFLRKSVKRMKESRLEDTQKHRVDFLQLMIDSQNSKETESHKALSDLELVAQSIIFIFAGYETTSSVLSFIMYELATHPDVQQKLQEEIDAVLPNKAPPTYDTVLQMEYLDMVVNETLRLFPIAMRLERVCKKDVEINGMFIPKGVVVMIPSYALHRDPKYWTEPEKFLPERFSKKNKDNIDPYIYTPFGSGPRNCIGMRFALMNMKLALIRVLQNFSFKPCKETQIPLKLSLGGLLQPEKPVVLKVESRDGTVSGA
# Experiment: Cytochrome panel assay with activity outcomes
# Conditions: recombinant CYP, pro-luciferin dealkylation, luminescence, p450-cyp3a4; series mostly up to 57.1 µM; activity, negative = inhibition: at the top concentration
# % is scaled to controls: 0 for no effect and ±100 for the full control effect.
Structure (SMILES),"activity, negative = inhibition",AC50
[O-][N+]1(CC[N+]2([O-])CCCCC2)CCCCC1,-11.4% [at 11.4 µM],
Cc1cc(C2CCCCC2)n(O)c(=O)c1,-26.4% [at 25.6 µM],
CCCCOc1ccc(-c2nnn(CC(=O)c3c[nH]c4ccccc34)n2)cc1,-0.767%,
Cc1cc2ccccc2c[n+]1CC(O)C[n+]1cc2ccccc2cc1C,-6.74% [at 11.4 µM],
COc1ccc2[nH]cc(CCNc3cc(-c4ccccc4OC)ncn3)c2c1,,6.31 µM (active)
NCC(=O)Nc1ccccc1,-12.7% [at 11.4 µM],
COCCNc1ccnc(-c2cccc(NS(C)(=O)=O)c2)n1,,25.1 µM (active)
O=C(O)Cc1c(O)ccc2ccccc12,-10.5% [at 11.4 µM],
COc1ccc(-c2nnn(CC(=O)NCCc3c[nH]c4ccccc34)n2)cc1OC,,8.91 µM (active)
CC(C)c1ccc(CNc2cc(N3CCCC3)ccc2[N+](=O)[O-])cc1,-8.24% [at 2.29 µM],
CC(C)(C)NC(=O)CSC(=Nc1ccc(F)cc1)NC#N,-11.3% [at 2.29 µM],
CCOC(=O)C1CCN(C(=O)c2ccccc2NC(C)=O)CC1,-0.79%,
Clc1ccc(-n2nnnc2CN2CCOCC2)cc1,-2.71%,
CC(=O)N(/N=C1\Sc2ccccc2C1=O)c1ccccc1,-26.1%,
Cc1scc2c1N(C(=O)CN1CCN(C)CC1)c1ccccc1NC2=O,-13.5% [at 25.6 µM],
CCOC(=O)CCN1C(=O)[C@H]2[C@H]3[C@H](O)[C@H](O)C/C(=N/O[C@@H]4O[C@@H](COC(C)=O)[C@@H](OC(C)=O)[C@@H](OC(C)=O)[C@H]4OC(C)=O)[C@@H]3CC[C@@H]2C1=O,-20.3% [at 11.4 µM],
COc1cccc([C@H]2Oc3ccc(OC)cc3/C(=N\OC[C@@H](O)[C@@H]3O[C@@H]4OC(C)(C)O[C@@H]4[C@H]3O)[C@@H]2O)c1,,3.98 µM (active)
O=C1CC(c2ccc3c(c2)OCO3)Sc2nc3ccccc3n21 (centres undefined),,2.51 µM (active)
COc1cccc(/C=c2/s/c(=C(\C#N)C(=O)N3CCOCC3)n(-c3ccccc3)c2=O)c1,5.7%,
C=CCn1c(Cc2ccc(OC)cc2)nnc1SCC(=O)c1cccc([N+](=O)[O-])c1,,1.41 µM (active)

Structure (SMILES),"activity, negative = inhibition",AC50
COC(=O)C1=C(C)OC(N)=C(C#N)C1c1cc(OC)ccc1OC (centres undefined),,8.91 µM (active)
O=C(O)C[C@H](S)C(=O)O,-4.75% [at 11.4 µM],
Cc1cccc(NC2=NC(=S)N(c3ccc(C(=O)O)cc3)C23CCCCC3)c1,10.4% [at 2.29 µM],
CN(C(=O)c1ccncc1)c1ccccc1,-11.8% [at 11.4 µM],
CCCCSc1ccc2nc(-c3ccc(C#N)cc3)cn2c1,20.1% [at 2.29 µM],
Cc1nnc(NC(=O)CCC(=O)NCc2cccs2)s1,-18.9%,
O=C(N/N=C/c1c(Nc2cccc(C(F)(F)F)c2)nc2ccccn2c1=O)c1ccccc1,-5.45%,
O=C(c1ccco1)N1CCC2(CCCN(C(c3ccccc3)c3ccccc3)C2)CC1,,12.6 µM (active)
CCCS(=O)(=O)N1CCCC(C(=O)NCCCN2CCN(c3ccccc3F)CC2)C1 (centres undefined),-20.6%,
COc1ccccc1CNC(=O)C/C(C)=N/NC(=O)Cc1ccccc1,,7.94 µM (active)
CC(=O)NC(NC(C)=O)c1ccc(Br)cc1,8.11%,
Nc1ccn([C@H]2O[C@H](CO)[C@@H]3[O][Sn]([c]4ccccc4)([c]4ccccc4)[O][C@H]32)c(=O)n1,25.9% [at 11.4 µM],
CC1CC(OCC(O)CN2CCN(Cc3ccccc3)CC2)CC(C)(C)C1 (centres undefined),,8.91 µM (active)
O=C1Oc2ccccc2C2(O)C3CCCCCC3C12 (centres undefined),-27.4% [at 11.4 µM],
O=C1Nc2ccccc2C(O)(C(=O)NCc2ccc3c(c2)OCO3)N1c1ccc(Cl)c(Cl)c1 (centres undefined),,0.126 µM (active)
CCOc1cc(CNCCc2ccc(S(N)(=O)=O)cc2)cc(Cl)c1OCc1ccccc1,,0.447 µM (active)
COC(=O)C1C(O)=C(C=NCc2ccccc2)C(=O)CC1(C)C (centres undefined),-8.8%,
N[C@@H](Cc1cc(-c2ccc(Cl)cc2Cl)cc(CP(=O)(O)O)c1O)C(=O)O,-5.32%,
O=C(Nn1cnc2ccccc2c1=O)c1ccc(F)cc1Cl,-7.59%,
CC(=O)c1cc2c(cc1NC(=O)c1c(-c3ccccc3)noc1C)OCO2,,1.58 µM (active)

Structure (SMILES),"activity, negative = inhibition",AC50
Cc1noc(C)c1-c1nccc(-n2ccnc2)n1,,1.26 µM (active)
O=C(O)c1c[nH]c2c(ccc3[nH]cc(C(=O)O)c(=O)c32)c1=O,-16.3% [at 11.4 µM],
CC(O)(P(=O)(O)O)P(=O)(O)O,-6.71% [at 25.6 µM],
c1ccc(Cc2nnc(Sc3ccccc3)c3ccccc23)cc1,,12.6 µM (active)
COc1ccc([N+](=O)[O-])cc1NCc1ccccc1C,,12.6 µM (active)
COc1ccc(CNc2ccnc(-c3cccc(NS(C)(=O)=O)c3)n2)c(OC)c1,,3.98 µM (active)
O=C(O)CSc1cc(C(F)(F)F)nc(-c2ccccn2)n1,-5.8%,
COc1ccc(C2C(C#N)=C(N)N(Nc3ccccc3)C3=C2C(=O)CC(C)(C)C3)cc1C (centres undefined),,2 µM (active)
COc1ncc2nc(CCc3ccccc3)c(=O)n(CCc3ccccc3)c2n1,,3.16 µM (active)
CC(=O)NCCC(=O)Nc1sc2c(c1-c1nc3ccccc3[nH]1)CCCC2,,12.6 µM (active)
COc1ccc(OCCn2c(C)c(/C=N/n3cnnc3)c3ccccc32)cc1,,0.501 µM (active)
O=S(=O)(O)c1ccc2c(N=Nc3cccc4ccccc34)c(O)c(S(=O)(=O)O)cc2c1,5.97% [at 11.4 µM],
CN(C)Cc1ccc(O)c(CN(C)C)n1,-18.2% [at 11.4 µM],
O=c1[nH]c(=O)c2nc3ccccc3nc2[nH]1,-9.44%,
Cc1ccc(C(=O)NCC2CCCO2)cc1N1CCCC1=O (centres undefined),,inactive
N#Cc1c(-c2ccccc2)nc2n(c1=O)CCS2,-1.65%,
O=C(CNC(=O)c1ccccn1)N/N=C/c1ccccc1,-5.67% [at 2.29 µM],
Cc1ccc(S(=O)(=O)NCC(=O)N(CC(=O)NCc2ccco2)Cc2cccs2)cc1,,4.47 µM (active)
Cc1cc(N)c2cc(NC(=O)Nc3ccc4nc(C)cc(N)c4c3)ccc2n1,-7.21% [at 11.4 µM],

# Source: PubChem BioAssay AID1851 (National Center for Advancing Translational Sciences (NCATS), 2009)
